PubChem BioAssay (Tox21)
Records with an inconclusive call do not appear. Activity calls are given as the source filed them. Unless noted, the call rests on the fitted dose curve; in most records, active means well fitted curve in the direction sought with a large enough effect in the repeat runs; inconclusive means weak or mixed curves; inactive means no such curve, though single readings can be large; an effect the other way counts as inactive or inconclusive.

Experiments:
[1] = qHTS assay to identify small molecule antagonists of the estrogen related receptor (ERR) signaling pathway from Tox21 library - cell viability counter screen (AID 1224834); further: nearly all actives have a fitted effect of over 30% in size; further: potency means the concentration at half of the fitted maximal effect
How it was run: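 ERR reporter cells were plated 6 h before compound addition, then exposed to test compounds in DMSO for 17.5 h at 37 C. Viability was read as CellTiter-Fluor fluorescence after a 30-minute incubation at 37 C.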

[2] = target: Luciferin 4-monooxygenase (Photinus pyralis) (UniProt P08659); experiment: qHTS assay to identify small molecule inhibitors of firefly luciferase (AID 1224835); further: series mostly up to about 120 µM; nearly all actives have a fitted effect of over 25% in size
Sequence of Luciferin 4-monooxygenase (Photinus pyralis) (P08659 whole entry, looked up): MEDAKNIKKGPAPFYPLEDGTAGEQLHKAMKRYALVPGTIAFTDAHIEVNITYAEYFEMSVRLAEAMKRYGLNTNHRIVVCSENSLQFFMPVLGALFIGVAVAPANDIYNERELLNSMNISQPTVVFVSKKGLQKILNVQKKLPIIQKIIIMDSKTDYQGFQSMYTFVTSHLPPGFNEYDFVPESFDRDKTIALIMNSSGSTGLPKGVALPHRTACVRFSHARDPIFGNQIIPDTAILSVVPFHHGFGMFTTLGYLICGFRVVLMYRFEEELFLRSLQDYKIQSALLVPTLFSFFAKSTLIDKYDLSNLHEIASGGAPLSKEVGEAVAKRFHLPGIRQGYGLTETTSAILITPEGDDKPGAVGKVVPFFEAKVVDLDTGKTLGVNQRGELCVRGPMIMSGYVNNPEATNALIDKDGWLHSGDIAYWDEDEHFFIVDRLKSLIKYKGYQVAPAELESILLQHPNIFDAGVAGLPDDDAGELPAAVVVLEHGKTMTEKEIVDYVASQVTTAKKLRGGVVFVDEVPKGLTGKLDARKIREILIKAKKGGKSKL
How it was run: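 Inhibition of purified Photinus luciferase is measured by luminescence. Substrate levels (D-luciferin, ATP) sit at their KM values. Each compound is tested in a concentration series.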

[3] = qHTS assay to identify small molecule agonists of the constitutive androstane receptor (CAR) signaling pathway - cell viability counter screen (AID 1224836); further: nearly all actives have a fitted effect of over 45% in size; further: potency means the concentration at half of the fitted maximal effect; on viability change, negative = cytotoxic: series mostly up to about 92 µM
How it was run: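 Cells were seeded and incubated 4 hrs. Compounds were added across 15 concentrations together with PK11195 at 0.75 uM final. Plates were incubated 23 hrs at 37 C. CellTiter-Fluor was added and fluorescence measured.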

[4] = target: Nuclear receptor subfamily 1 group I member 3 (Homo sapiens) (UniProt Q14994); experiment: qHTS assay to identify small molecule antagonists of the constitutive androstane receptor (CAR) signaling pathway (AID 1224838); further: nearly all actives have a fitted effect of over 40% in size
Sequence of Nuclear receptor subfamily 1 group I member 3 (Homo sapiens) (Q14994 whole entry, looked up): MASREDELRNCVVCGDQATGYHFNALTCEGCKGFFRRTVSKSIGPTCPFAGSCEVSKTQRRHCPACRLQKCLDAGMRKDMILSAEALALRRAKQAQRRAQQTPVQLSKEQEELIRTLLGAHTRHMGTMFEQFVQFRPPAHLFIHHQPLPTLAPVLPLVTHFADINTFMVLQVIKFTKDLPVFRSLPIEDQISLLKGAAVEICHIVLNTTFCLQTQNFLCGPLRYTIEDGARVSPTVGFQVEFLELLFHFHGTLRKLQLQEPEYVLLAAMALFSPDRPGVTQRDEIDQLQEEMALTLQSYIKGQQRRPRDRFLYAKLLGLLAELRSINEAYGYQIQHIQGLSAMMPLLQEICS
How it was run: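 HepG2 cells stably co-transfected with hCAR and a CYP2B6-2.2kb luciferase reporter were seeded 4 h before compound addition at 15 concentrations. Cells were stimulated with 50 nM CITCO (final) for 24 h at 37 C; luciferase luminescence was then read.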

[5] = target: Nuclear receptor subfamily 1 group I member 3 (Homo sapiens) (UniProt Q14994); experiment: qHTS assay to identify small molecule agonists of the constitutive androstane receptor (CAR) signaling pathway (AID 1224839);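 further: HepG2 cells stably carrying human CAR and a CYP2B6 luciferase reporter; series mostly up to about 92 µM; nearly all actives have a fitted effect of over 15% in size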
How it was run: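 Cells were plated and incubated 4 hrs, then dosed with compounds at 15 concentrations. PK11195 was added to 0.75 uM final. After 24 hrs at 37 C, luciferase luminescence was measured.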

[6] = qHTS assay to identify small molecule antagonists of the estrogen related receptor signaling pathway with the pleiotropic PPARgamma coactivator (PGC) from Tox21 10K library (AID 1224841; call rule not given here; further: series mostly up to about 92 µM; actives are mostly falling curves and most rising ones were filed inactive; nearly all actives have a fitted effect of over 50% in size)
How it was run: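 PGC/ERR reporter cells were seeded at 2,000 cells/well and held 6 hours at 37 C/5% CO2 before pin-tool addition of compounds in DMSO. After 18 hours at 37 C, One-Glo was added and luminescence read after 30 minutes at room temperature.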

[7] = qHTS assay to identify small molecule agonists of the estrogen related receptor signaling pathway with the pleiotropic PPARgamma coactivator (PGC) from Tox21 10K library (AID 1224842); further: nearly all actives have a fitted effect of over 15% in size
How it was run: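 Luminescence from One-Glo (30 min, room temperature) measured after PGC/ERR cells had 18 h at 37 C with pinned compound (23 nL in DMSO). Cells had been seeded at 2,000 per well and pre-incubated 6 h.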

[8] = qHTS assay to identify small molecule antagonists of the constitutive androstane receptor (CAR) signaling pathway - cell viability counter screen (AID 1224837); further: nearly all actives have a fitted effect of over 45% in size; further: potency means the concentration at half of the fitted maximal effect; on activity change, negative = cytotoxicity: series mostly up to about 92 µM
How it was run: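 HepG2 cells stably expressing hCAR and a CYP2B6-2.2kb reporter were plated and pre-incubated 4 hr at 37 C/5% CO2, then given compounds at 15 concentrations plus 50 nM CITCO (final). After 23 hr, viability was read by CellTiter-Fluor fluorescence.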

[9] = qHTS assay to identify small molecule antagonists of the estrogen related receptor signaling pathway with the pleiotropic PPARgamma coactivator (PGC) from Tox21 10K library - cell viability counter screen (AID 1224840; active means well fitted cell-killing curve with a large enough effect in the repeat runs, not every such curve was filed as active; further: nearly all actives have a fitted effect of over 40% in size)
How it was run: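 PGC/ERR cells were seeded at 2,000 cells/well and left 6 hours at 37 C/5% CO2 before pin-tool addition of compounds in DMSO. After 17.5 hours at 37 C, CellTiter-Fluor was added and fluorescence read 30 minutes later.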

[10] = target: Thyrotropin receptor (Homo sapiens) (UniProt P16473); experiment: qHTS assay to identify small molecule agonists of the thyroid stimulating hormone receptor (TSHR) signaling pathway (AID 1224843; calls by dose curve; further: nearly all actives have a fitted effect of over 45% in size)
Sequence of Thyrotropin receptor (Homo sapiens) (P16473 whole entry, looked up): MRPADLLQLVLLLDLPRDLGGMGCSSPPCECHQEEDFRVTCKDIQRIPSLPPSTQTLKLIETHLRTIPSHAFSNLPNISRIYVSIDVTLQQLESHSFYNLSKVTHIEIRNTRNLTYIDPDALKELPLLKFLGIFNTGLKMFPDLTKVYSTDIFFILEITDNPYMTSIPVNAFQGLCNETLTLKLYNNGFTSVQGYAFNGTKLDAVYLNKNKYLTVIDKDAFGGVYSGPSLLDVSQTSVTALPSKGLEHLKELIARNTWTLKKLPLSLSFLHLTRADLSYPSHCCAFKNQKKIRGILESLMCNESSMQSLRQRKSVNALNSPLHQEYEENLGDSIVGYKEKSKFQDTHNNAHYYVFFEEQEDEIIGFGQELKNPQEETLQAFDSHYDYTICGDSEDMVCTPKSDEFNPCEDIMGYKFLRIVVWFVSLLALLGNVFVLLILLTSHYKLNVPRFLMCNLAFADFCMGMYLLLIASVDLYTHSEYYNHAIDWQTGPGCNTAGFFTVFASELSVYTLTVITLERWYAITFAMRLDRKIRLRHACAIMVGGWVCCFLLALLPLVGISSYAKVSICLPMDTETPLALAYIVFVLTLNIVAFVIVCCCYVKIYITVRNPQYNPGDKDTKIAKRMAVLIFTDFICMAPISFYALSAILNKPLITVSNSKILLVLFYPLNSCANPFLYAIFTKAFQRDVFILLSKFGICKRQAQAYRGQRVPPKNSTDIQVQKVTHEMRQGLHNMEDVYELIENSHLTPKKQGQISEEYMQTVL
How it was run: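 HEK293 cells stably bearing the thyrotropin receptor were plated at 800 cells/well and challenged with compound (30 min, RT). Accumulated cAMP was quantified via cAMP-d2 competing for cryptate-tagged antibody.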
On the % scale 0 is the no-effect control and ±100 the full control effect.

Cc1cc(Cl)c(C)cc1Cl
inactive: Potency [1] | Potency [2] | Potency [3] | outcome [4] | Potency [5] | Potency [6] | outcome [7]

CCc1ccc(C=O)cc1
inactive: Potency [1] | Potency [2] | Potency [8] | outcome [4] | Potency [5] | outcome [9] | Potency [6] | outcome [7] | Potency [10]

Cc1cccc2nccnc12
inactive: Potency [1] | Potency [2] | Potency [3] | Potency [8] | outcome [9] | Potency [10]

CN=C(NC#N)Nc1ccc(C2=NNC(=O)CC2C)cc1 (stereo not given)
inactive: Potency [1] | Potency [2] | Potency [3] | outcome [4] | Potency [5] | outcome [9] | Potency [6] | outcome [7]

CCCCCCN
inactive: Potency [1] | Potency [2] | Potency [3] | Potency [8] | outcome [9] | Potency [10]

O=Cc1ccc(Cl)c(Cl)c1
inactive: Potency [1] | Potency [2] | Potency [3] | Potency [8] | outcome [9] | Potency [10]

CCCC(=O)C(C)=O
inactive: Potency [1] | Potency [2] | Potency [8] | outcome [4] | Potency [5] | outcome [9] | Potency [6] | outcome [7] | Potency [10]

O=C(Nc1ccc(Cl)c(Cl)c1)C1CC1
inactive: Potency [1] | Potency [3] | Potency [8] | outcome [4] | outcome [9] | Potency [6] | outcome [7] | Potency [10]

O=C1c2ccccc2C(=O)C1c1ccccc1
inactive: Potency [1] | Potency [3] | Potency [8] | outcome [4] | Potency [5] | outcome [9] | Potency [10]

NC(CO)C(=O)NNCc1ccc(O)c(O)c1O (stereo not given)
inactive: Potency [1] | Potency [2] | Potency [8] | Potency [6] | outcome [7]

CC(=O)Nc1ccc(S(=O)(=O)Nc2ccc([N+](=O)[O-])cc2)cc1
active: Potency [1] 23.7 µM
inactive: Potency [2] | outcome [4] | Potency [5] | Potency [10]

CC(S)C(=O)NCC(=O)O (stereo not given)
inactive: Potency [1] | Potency [3] | Potency [8] | outcome [4] | Potency [5] | outcome [9] | Potency [10]

Nc1nnc(-c2cccc(Cl)c2Cl)c(N)n1
inactive: Potency [1] | Potency [2] | Potency [8] | outcome [9] | Potency [10]

CN(C)C(=O)CNC(=O)Cc1ccccc1
inactive: Potency [1] | Potency [2] | Potency [8] | outcome [4] | Potency [5] | outcome [9] | Potency [10]

BrCc1cccc(Oc2ccccc2)c1
inactive: Potency [1] | Potency [3] | Potency [8] | outcome [4] | outcome [9] | Potency [6] | outcome [7] | Potency [10]

CCCCCCCCC(=O)Cl
inactive: Potency [1] | Potency [2] | outcome [4] | Potency [5] | outcome [9] | outcome [7]

C[Si](C)=O
inactive: viability change, negative = cytotoxic [1] 2.07% [at 8.39 µM] | activity change, negative = inhibition [2] 5.26% [at 10.5 µM] | activity change, negative = cytotoxicity [8] 1.39% [at 8.39 µM] | activity, negative = inhibition [4] -3.72% [at 8.39 µM] | activation [5] -0.11% [at 8.39 µM] | activity, negative = inhibition [6] -4.65% [at 8.39 µM] | activation [7] -1.46% [at 8.39 µM] | activation [10] 1.85% [at 8.39 µM]

OCCN(CCO)c1cccc(Cl)c1
inactive: Potency [1] | Potency [2] | Potency [8] | outcome [4] | Potency [5] | Potency [10]

CC(C)CCCC(C)(C)O
inactive: Potency [1] | Potency [2] | Potency [8] | outcome [4] | Potency [5] | outcome [9] | Potency [10]

C=Cc1ccccn1
inactive: Potency [1] | Potency [2] | Potency [8] | outcome [4] | Potency [5] | outcome [9] | Potency [10]

Nc1ccc([N+](=O)[O-])c(N)c1
active: Potency [1] 47.3 µM | Potency [3] 53.1 µM | Potency [8] 47.3 µM
inactive: outcome [4] | Potency [5] | Potency [6] | outcome [7] | Potency [10]

Cc1ccc(S(=O)(=O)O)c(C)c1
inactive: Potency [1] | Potency [2] | outcome [4] | Potency [5] | outcome [9] | Potency [6] | outcome [7] | Potency [10]

O=C(NCC(O)CO)c1c(I)c(C(=O)NCC(O)CO)c(I)c(N(CCO)C(=O)CO)c1I (stereo not given)
inactive: Potency [1] | Potency [3] | Potency [8] | outcome [4] | Potency [5] | Potency [10]

CC(CC=O)CCCC(C)(C)O (stereo not given)
inactive: Potency [1] | Potency [2] | Potency [8] | outcome [9] | Potency [6] | outcome [7]
